Values joined by “and” are separate entries in the source; they are usually repeats but may differ in a detail not shown here. Equal entries are not always repeated. The campaign covered roughly 5,500 compounds. About 2,000 (36%) were called active. Roughly 18% stayed inconclusive and do not appear here. Cut-off read from the data, not from the text of the source: active = normalized growth mostly below about 0.91 (no sharp cut-off); inconclusive = no clear call, values can overlap the other calls; inactive = mostly above about 0.92. This is one part of the list.
Experiment: chemical genetic growth profiling, strain panel (AID 1159580);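 note: tested at 20 µM; growth read once vehicle control cultures reached saturation at 30 °C; 1 = growth at the plate median or of vehicle wells; lower values mean less growth of the strain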
Conditions: S. cerevisiae deletion strains, growth OD

Measured: normalized growth

C[C@H]1[C@H](C)CC[C@]2(C(=O)O)CC[C@]3(C)C(=CCC4[C@@]5(C)C[C@@H](O)[C@H](O)[C@@](C)(CO)C5[C@H](O)C[C@]43C)[C@H]12 (some centres not stated)
inactive: locus YAL021C, strain ccr4, stronger effect = lower value 1.01 | locus YAL026C, strain drs2, stronger effect = lower value 0.963 | locus YAL030W, strain snc1, stronger effect = lower value 0.973 | locus YBL061C, strain skt5, stronger effect = lower value 0.952 | locus YBR009C, strain hhf1, stronger effect = lower value 0.936 | locus YBR021W, strain FUR4, stronger effect = lower value 0.957 | locus YBR023C, strain chs3, stronger effect = lower value 0.942 | locus YBR171W, strain sec66, stronger effect = lower value 0.951 | locus YBR229C, strain ROT2, stronger effect = lower value 0.987 | locus YBR231C, strain swc5, stronger effect = lower value 0.953 | locus YBR279W, strain paf1, stronger effect = lower value 0.948 | locus YCL011C, strain gbp2, stronger effect = lower value 0.968 | locus YCL016C, strain dcc1, stronger effect = lower value 0.956 | locus YCL029C, strain bik1, stronger effect = lower value 0.981 | locus YCL061C, strain MRC1, stronger effect = lower value 0.971 | locus YCL069W, strain vba3, stronger effect = lower value 0.973 | locus YCR088W, strain abp1, stronger effect = lower value 0.961 | locus YDL005C, strain med2, stronger effect = lower value 0.948 | locus YDL035C, strain GPR1, stronger effect = lower value 0.972 | locus YDL040C, strain nat1, stronger effect = lower value 0.965 | locus YDL074C, strain BRE1, stronger effect = lower value 0.895 | locus YDL101C, strain DUN1, stronger effect = lower value 0.973 | locus YDL185W, strain tfp1, stronger effect = lower value 1.01 | locus YDR001C, strain nth1, stronger effect = lower value 0.969 | locus YDR069C, strain doa4, stronger effect = lower value 0.936 | locus YDR101C, strain arx1, stronger effect = lower value 0.967 | locus YDR150W, strain NUM1, stronger effect = lower value 0.996 | locus YDR162C, strain NBP2, stronger effect = lower value 0.954 | locus YDR297W, strain sur2, stronger effect = lower value 0.96 | locus YDR318W, strain mcm21, stronger effect = lower value 0.982 | locus YDR334W, strain swr1, stronger effect = lower value 0.978 | locus YDR335W, strain msn5, stronger effect = lower value 0.967 | locus YDR392W, strain spt3, stronger effect = lower value 0.916 | locus YDR502C, strain sam2, stronger effect = lower value 0.937 | locus YEL003W, strain gim4, stronger effect = lower value 0.954 | locus YEL037C, strain rad23, stronger effect = lower value 0.969 | locus YEL061C, strain CIN8 (second series), stronger effect = lower value 0.955 | locus YEL061C, strain CIN8, stronger effect = lower value 0.961 | locus YER015W, strain faa2, stronger effect = lower value 0.959 | locus YER016W, strain bim1, stronger effect = lower value 0.971 | locus YER110C, stronger effect = lower value 0.978 | locus YER111C, strain swi4, stronger effect = lower value 0.955 | locus YER155C, strain BEM2, stronger effect = lower value 0.985 | locus YER167W, strain BCK2, stronger effect = lower value 0.977 | locus YFR010W, strain ubp6, stronger effect = lower value 0.938 | locus YGL078C, strain dbp3, stronger effect = lower value 0.939 | locus YGL167C, strain pmr1, stronger effect = lower value 0.962 | locus YGL173C, strain kem1, stronger effect = lower value 0.949 | locus YGL227W, strain vid30, stronger effect = lower value 0.975 | locus YGL248W, strain PDE1, stronger effect = lower value 0.994 | locus YGL253W, strain hxk2, stronger effect = lower value 0.971 | locus YGR135W, strain pre9, stronger effect = lower value 0.943 | locus YGR252W, strain gcn5, stronger effect = lower value 0.849 | locus YHR013C, strain ard1, stronger effect = lower value 1.03 | locus YHR027C, strain rpn1, stronger effect = lower value 0.974 | locus YHR030C, strain SLT2, stronger effect = lower value 1 and 0.976 | locus YHR079C, strain IRE1 (second series), stronger effect = lower value 0.968 | locus YHR079C, strain IRE1, stronger effect = lower value 0.979 | locus YHR094C, strain hxt1, stronger effect = lower value 0.977 | locus YHR129C, strain ARP1, stronger effect = lower value 0.998 | locus YHR142W, strain chs7, stronger effect = lower value 0.949 | locus YHR200W, strain rpn10, stronger effect = lower value 0.944 | locus YIL066C, strain RNR3, stronger effect = lower value 0.985 | locus YIL073C, strain SPO22, stronger effect = lower value 1.02 | locus YIL125W, strain kgd1, stronger effect = lower value 0.947 | locus YIR030C, strain dcg1, stronger effect = lower value 0.971 | locus YJL092W, strain hpr5, stronger effect = lower value 0.963 | locus YJL095W, strain BCK1 (second series), stronger effect = lower value 0.972 | locus YJL115W, strain asf1, stronger effect = lower value 0.967 | locus YJL129C, strain trk1, stronger effect = lower value 0.937 | locus YJL134W, strain LCB3, stronger effect = lower value 0.991 | locus YJL154C, strain vps35, stronger effect = lower value 0.968 | locus YJL164C, strain tpk1, stronger effect = lower value 0.944 | locus YJL166W, strain qcr8, stronger effect = lower value 0.948 | locus YJL168C, strain set2, stronger effect = lower value 0.982 | locus YJL187C, strain SWE1 (second series), stronger effect = lower value 0.959 | locus YJR043C, strain POL32, stronger effect = lower value 0.985
0.944 (inactive) and 0.792 (active): locus YJL095W, strain BCK1, stronger effect = lower value
active: locus YAL013W, strain DEP1, stronger effect = lower value 0.769 | locus YDL192W, strain arf1, stronger effect = lower value 0.91 | locus YDR137W, strain rgp1, stronger effect = lower value 0.794 | locus YDR159W, strain sac3, stronger effect = lower value 0.854 | locus YDR195W, strain ref2 0.84 | locus YDR388W, stronger effect = lower value 0.911 | locus YER155C, strain BEM2 (second series), stronger effect = lower value 0.863 | locus YGL086W, strain mad1, stronger effect = lower value 1.18 [resistant] | locus YGL240W, strain doc1, stronger effect = lower value 0.886

Reference: PubChem BioAssay AID1159580 (chemical genetic matrix, 2015)
